In the supplement of paper PMC8975748:
Counter-ions that a name gives are not always drawn. ± gives the standard deviation of the averaged measurements.

Columns and labels:
[1] = system: Saccharomyces cerevisiae BY4741 SeMeCo community; test: mean cell size (pixel area) (pixels); higher = larger cells; conditions: 10 µM; 24 h; SM minimal medium
Summary of the method: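 Mean cell pixel area per well was measured in a four-plasmid fluorescent community of Saccharomyces cerevisiae BY4741, where every plasmid complements one auxotrophy and carries a fluorescent marker. Cells from an overnight preculture at OD600 = 1.0 were diluted to OD600 = 0.3 and dispensed at 70 µl into 384-well plates acoustically predosed with drug to a final 10 µM in SM medium. Incubation lasted 24 h, followed by paraformaldehyde fixation, automated confocal imaging and analysis in Harmony. Reported figures are averaged over 3 replicates. Same SeMeCo high-content imaging drug screen: Selleck FDA-approved drugs at 10 µM, 24 h in SM medium, 384-well plates, 3 replicates.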

[2] = system: Saccharomyces cerevisiae BY4741 SeMeCo community; test: z-score of prototroph abundance vs DMSO median; higher = larger share of this subpopulation than in DMSO controls; conditions: 10 µM; 24 h; SM minimal medium; subpopulation (auxotrophy): Prototroph
Summary of the method: (§1)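 Cells of a Saccharomyces cerevisiae BY4741 community, carrying four plasmids that each restored one auxotrophy and encoded a distinct fluorescent protein, were pre-grown overnight to OD600 1.0 and diluted to 0.3. A 70 µl volume was added to 384-well plates acoustically predosed with library drugs (10 µM final) and grown 24 h in minimal SM medium. After paraformaldehyde fixation, automated confocal microscopy was used, with single-auxotroph fluorescent strains for thresholds and autofluorescence correction. The abundance of each subpopulation was scored as a z-score against the vehicle-well median.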

[3] = system: Saccharomyces cerevisiae BY4741 SeMeCo community; test: z-score of subpopulation abundance vs DMSO median, subpopulation auxotrophic for M; higher = larger share of this subpopulation than in DMSO controls; conditions: 10 µM; 24 h; SM minimal medium; subpopulation (auxotrophy): M
Summary of the method: as §1

[4] = system: Saccharomyces cerevisiae BY4741 SeMeCo community; test: z-score of subpopulation abundance vs DMSO median, subpopulation auxotrophic for L; higher = larger share of this subpopulation than in DMSO controls; conditions: 10 µM; 24 h; SM minimal medium; subpopulation (auxotrophy): L
Summary of the method: as §1

[5] = system: Saccharomyces cerevisiae BY4741 SeMeCo community; test: z-score of subpopulation abundance vs DMSO median, subpopulation auxotrophic for U; higher = larger share of this subpopulation than in DMSO controls; conditions: 10 µM; 24 h; SM minimal medium; subpopulation (auxotrophy): U
Summary of the method: as §1

[6] = system: Saccharomyces cerevisiae BY4741 SeMeCo community; test: z-score of subpopulation abundance vs DMSO median, subpopulation auxotrophic for H; higher = larger share of this subpopulation than in DMSO controls; conditions: 10 µM; 24 h; SM minimal medium; subpopulation (auxotrophy): H
Summary of the method: as §1

[7] = system: Saccharomyces cerevisiae BY4741 SeMeCo community; test: z-score of subpopulation abundance vs DMSO median, subpopulation auxotrophic for LU; higher = larger share of this subpopulation than in DMSO controls; conditions: 10 µM; 24 h; SM minimal medium; subpopulation (auxotrophy): LU
Summary of the method: as §1

[8] = system: Saccharomyces cerevisiae BY4741 SeMeCo community; test: z-score of subpopulation abundance vs DMSO median, subpopulation auxotrophic for HM; higher = larger share of this subpopulation than in DMSO controls; conditions: 10 µM; 24 h; SM minimal medium; subpopulation (auxotrophy): HM
Summary of the method: as §1

[9] = system: Saccharomyces cerevisiae BY4741 SeMeCo community; test: z-score of subpopulation abundance vs DMSO median, subpopulation auxotrophic for HU; higher = larger share of this subpopulation than in DMSO controls; conditions: 10 µM; 24 h; SM minimal medium; subpopulation (auxotrophy): HU
Summary of the method: as §1

[10] = system: Saccharomyces cerevisiae BY4741 SeMeCo community; test: z-score of subpopulation abundance vs DMSO median, subpopulation auxotrophic for UM; higher = larger share of this subpopulation than in DMSO controls; conditions: 10 µM; 24 h; SM minimal medium; subpopulation (auxotrophy): UM
Summary of the method: as §1

[11] = system: Saccharomyces cerevisiae BY4741 SeMeCo community; test: z-score of subpopulation abundance vs DMSO median, subpopulation auxotrophic for HL; higher = larger share of this subpopulation than in DMSO controls; conditions: 10 µM; 24 h; SM minimal medium; subpopulation (auxotrophy): HL
Summary of the method: as §1

[12] = system: Saccharomyces cerevisiae BY4741 SeMeCo community; test: z-score of subpopulation abundance vs DMSO median, subpopulation auxotrophic for HLM; higher = larger share of this subpopulation than in DMSO controls; conditions: 10 µM; 24 h; SM minimal medium; subpopulation (auxotrophy): HLM
Summary of the method: as §1

[13] = system: Saccharomyces cerevisiae BY4741 SeMeCo community; test: z-score of subpopulation abundance vs DMSO median, subpopulation auxotrophic for LUM; higher = larger share of this subpopulation than in DMSO controls; conditions: 10 µM; 24 h; SM minimal medium; subpopulation (auxotrophy): LUM
Summary of the method: as §1

[14] = system: Saccharomyces cerevisiae BY4741 SeMeCo community; test: z-score of subpopulation abundance vs DMSO median, subpopulation auxotrophic for HLUM; higher = larger share of this subpopulation than in DMSO controls; conditions: 10 µM; 24 h; SM minimal medium; subpopulation (auxotrophy): HLUM
Summary of the method: as §1

[15] = system: Saccharomyces cerevisiae BY4741 SeMeCo community; test: z-score of subpopulation abundance vs DMSO median, subpopulation auxotrophic for LM; higher = larger share of this subpopulation than in DMSO controls; conditions: 10 µM; 24 h; SM minimal medium; subpopulation (auxotrophy): LM
Summary of the method: as §1

[16] = system: Saccharomyces cerevisiae BY4741 SeMeCo community; test: z-score of subpopulation abundance vs DMSO median, subpopulation auxotrophic for HUM; higher = larger share of this subpopulation than in DMSO controls; conditions: 10 µM; 24 h; SM minimal medium; subpopulation (auxotrophy): HUM
Summary of the method: as §1

| Compound | mean cell size [1] | z-score of prototroph abundance [2] | z-score of subpopulation abundance [3] | z-score of subpopulation abundance [4] | z-score of subpopulation abundance [5] | z-score of subpopulation abundance [6] | z-score of subpopulation abundance [7] | z-score of subpopulation abundance [8] | z-score of subpopulation abundance [9] | z-score of subpopulation abundance [10] | z-score of subpopulation abundance [11] | z-score of subpopulation abundance [12] | z-score of subpopulation abundance [13] | z-score of subpopulation abundance [14] | z-score of subpopulation abundance [15] | z-score of subpopulation abundance [16] |
| --- | --- | --- | --- | --- | --- | --- | --- | --- | --- | --- | --- | --- | --- | --- | --- | --- |
| CCCCCc1ccc(C)cc1O [Amylmetacresol] | 12.4 ± 0.14 | -0.1 | -0.65 | 0.4 | 0.39 | -0.64 | 0.24 | -0.5 | -0.1 | -0.13 | -0.02 | 0.52 | 0.11 | 0.41 | – | – |
| CC[C@H](c1ccc(O)cc1)[C@@H](CC)c1ccc(O)cc1 [Hexestrol] | 12.7 ± 0.21 | 1.27 | 0.45 | -0.78 | -0.6 | -0.31 | -1.49 | – | -0.58 | -0.86 | -0.81 | -0.94 | -1.39 | -1.21 | -0.2 | -0.88 |
| O=C([O-])CC(O)(CC(=O)[O-])C(=O)[O-].O=C([O-])CC(O)(CC(=O)[O-])C(=O)[O-].[Bi+3].[K+].[K+].[K+].[K+].[K+] [Bismuth Subcitrate Potassium] | – | 0.38 | -3.84 | 2.37 | -0.49 | 3.24 | 1.34 | -1.66 | 2.94 | -2.69 | 4.34 | 1.76 | 0.14 | 0.65 | -1.07 | -1.79 |
| O=C(O)CCC(=O)OC[C@@H](NC(=O)C(Cl)Cl)[C@H](O)c1ccc([N+](=O)[O-])cc1 [Chloramphenicol sodium succinate] | 12.13 ± 0.03 | -0.62 | 0.71 | 2.27 | -0.91 | 0.42 | 0.45 | 0.94 | – | -0.25 | 1.46 | 0.81 | 1.21 | 0.88 | 1.25 | – |
| Nc1nc2ccc(OC(F)(F)F)cc2s1 [Riluzole] | 12.6 ± 0.14 | 0.62 | -0.49 | 0.43 | -0.8 | – | 0.41 | -0.84 | -1.39 | – | -0.55 | – | -0.13 | 0.8 | 0.35 | -0.82 |
| Nc1c2c(nc3ccccc13)CCCC2 [Tacrine hydrochloride hydrate] | – | – | 0.5 | -0.15 | 0 | -0.99 | 0.3 | – | -0.42 | – | -0.15 | 0.56 | 0.71 | 0.45 | 0.08 | 0.1 |
| CC/C(=C(\c1ccccc1)c1ccc(OCCN(C)C)cc1)c1ccccc1 [Tamoxifen Citrate] | – | -0.56 | -1.11 | -0.42 | 0.72 | 1.16 | 0.35 | 0.16 | – | – | 0.64 | -0.48 | – | -0.65 | -0.23 | 1.07 |
| CCN(CC)C(=O)C1(c2ccccc2)CC1CN (stereo not given) [Milnacipran HCl] | 12.3 ± 0.28 | 0.28 | -0.86 | 0.74 | 0.47 | -1.04 | 0.01 | – | -0.14 | 0.33 | -0.61 | -0.14 | 0.17 | – | 0 | -0.13 |
| CS(=O)(=O)c1ccc([C@@H](O)[C@@H](CO)NC(=O)C(Cl)Cl)cc1 [Thiamphenicol] | 12.41 ± 0.061 | 0.25 | -0.68 | 0.13 | 0.59 | – | 0.67 | -0.5 | 0.15 | 0.81 | -0.52 | -0.85 | -0.6 | -0.23 | – | -0.08 |
| CCOC(=O)C1=C(C)NC(C)=C(C(=O)OCC)C1c1ccccc1/C=C/C(=O)OC(C)(C)C [Lacidipine] | 12.5 ± 0.14 | 0.54 | 3.48 | 1.08 | – | 1.2 | -2.51 | 1.9 | -2.93 | -2.61 | – | 1.17 | -1.16 | – | 1.6 | – |
| CCC[C@@H]1C[C@@H](C(=O)N[C@@H]([C@H]2O[C@H](SC)[C@H](O)[C@@H](O)[C@H]2O)[C@@H](C)O)N(C)C1 [Lincomycin HCl] | 12.4 ± 0.14 | 0.69 | 0.32 | -0.98 | – | -0.53 | -0.63 | -0.17 | -0.73 | 0.19 | -0.34 | -0.77 | -0.87 | -0.36 | – | 0.3 |
| C[C@H](NCc1ccc(OCc2cccc(F)c2)cc1)C(N)=O [Safinamide Mesylate] | 12.4 ± 0.16 | -0.78 | 0.58 | 0.79 | -0.34 | 0.45 | 0.54 | – | 0.27 | 0.17 | 0.64 | 0.54 | 0.24 | 0.33 | 0.94 | 0.75 |
| Cc1c(C(N)=O)cc([N+](=O)[O-])cc1[N+](=O)[O-] [Dinitolmide] | – | -0.01 | -0.14 | 0.45 | 0.48 | – | 1.05 | -0.5 | 0.78 | 0.34 | -0.36 | -0.3 | -0.13 | 0.38 | 0.46 | -0.56 |
| OCCN(CCO)c1nc(N2CCCCC2)c2nc(N(CCO)CCO)nc(N3CCCCC3)c2n1 [Dipyridamole] | 12.5 ± 0.14 | 1.3 | 5.88 | 4.21 | -6.98 | – | -7.03 | 6.49 | – | – | 6.01 | 11.4 | -4.38 | – | 10.9 | -6.13 |
